RORgamma inh: blocks mouse ROR gamma transcriptional activity; P51450; Drosophila S2 Gal4-RORgamma UAS-luciferase reporter, 20 h; Potency, µM (titrated, usually from 53.6 µM), for inactives: at the highest dose activity change, negative = inhibition, most hits filed as inhibitors; 310,000 compounds, 5.4% hits; note: % is set by controls: 0 for no effect and ±100 for the full control effect; nearly all actives have a fitted effect of over 60% in size
Target sequence (P51450 whole entry, looked up, the tested form may be a part): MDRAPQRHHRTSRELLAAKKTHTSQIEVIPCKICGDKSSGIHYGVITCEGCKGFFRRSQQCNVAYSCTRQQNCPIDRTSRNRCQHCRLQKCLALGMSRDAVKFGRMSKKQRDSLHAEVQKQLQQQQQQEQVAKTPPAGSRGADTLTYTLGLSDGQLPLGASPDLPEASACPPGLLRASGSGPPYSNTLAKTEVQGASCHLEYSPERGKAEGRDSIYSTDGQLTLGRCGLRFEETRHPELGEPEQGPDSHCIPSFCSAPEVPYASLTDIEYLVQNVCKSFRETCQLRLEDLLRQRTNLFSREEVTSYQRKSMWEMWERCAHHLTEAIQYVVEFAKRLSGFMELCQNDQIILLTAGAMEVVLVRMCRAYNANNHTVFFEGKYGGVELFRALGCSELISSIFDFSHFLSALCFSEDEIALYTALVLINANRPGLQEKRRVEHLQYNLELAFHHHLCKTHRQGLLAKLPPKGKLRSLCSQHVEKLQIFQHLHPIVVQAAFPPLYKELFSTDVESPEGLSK
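ROR gamma transcriptional activity was tracked as Gal4-UAS luciferase output in stably transfected Drosophila Schneider cells, with compound added 1 hr before 700 uM copper sulfate induction and a 20 hr ambient-temperature incubation.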
VP16 counter: inhibits Gal4-VP16 luciferase reporter, ROR gamma counter-screen. Drosophila S2 Gal4-VP16 UAS-luciferase, luminescence, 20 h. Potency, µM (doses to about 53.6 µM), inactives show top-dose activity, negative = inhibition, usual class: inhibitors. 310,000 compounds, 3.5% hits. AID 2546;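 note: Gal4-VP16 expression switched on by copper sulfate through the metallothionein promoter; % is set by controls: 0 for no effect and ±100 for the full control effect; nearly all actives have a fitted effect of over 50% in size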
ELG1 repair inh: ELG1-dependent DNA repair inhibition. HEK293T ELG1-luciferase reporter, luminescence, 16 h; DNA damage induced by 5-fluorouridine. Potency, µM (doses to about 46.1 µM), for inactives: top-dose activity change, negative = inhibition, most hits filed as inhibitors. 330,000 compounds, 2.3% hits. AID 504467; note: % is set by controls: 0 for no effect and ±100 for the full control effect; nearly all actives have a fitted effect of over 55% in size
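Step one: seed 2,000 cells per well. Step two: pin-transfer compound or DMSO alongside 5-fluorouridine. Step three: incubate 16 hr, 37 °C, 5% CO2. Step four: add ONE-Glo, wait 30 min, read luminescence.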
SW480 rerep: DNA re-replication induction in SW480 cells; SW480 DNA re-replication, Hoechst DNA content imaging, 48 h; Potency, µM (titrated, usually from 46.1 µM), inactives show at the highest dose re-replication activation, most hits filed as activators; 340,000 compounds, 1.8% hits; AID 624297; note: % of control where 0% means no effect; nearly all actives have a fitted effect of over 55% in size
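First, 250 cells per well were seeded. Next, compound or vehicle (23 nL) was pinned in, plates sat 48 hr at 37 C. Finally Hoechst was added for 40 min before fluorescence scanning.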
MCF10A rereplic: DNA re-replication induction in MCF 10a cells. MCF 10A DNA re-replication, Hoechst nuclear intensity, 48 h. Potency, µM (series often up to 46.1 µM), for the others: at the top dose activity, positive = re-replication, hits mostly activators. 350,000 compounds, 2.9% hits. AID 624296; note: % of control where 0% means no effect; nearly all actives have a fitted effect of over 50% in size
* hit, by the source's call; ? = inconclusive; nt = no result shown; [ ] = dose if it differs, or a comment. This is a sample that favours compounds with a hit; in the whole collection about 10% have one here. Calls come from the whole dose curve; as a rule, active = well fitted curve in the direction sought with a large enough effect; inconclusive = small, poorly fitted or top-dose-only effect, or another doubt; inactive = no such curve, though single readings can be large; an effect the other way counts as inactive or inconclusive. Potency is the fitted concentration of half-maximal effect.

SMILES | RORgamma inh | VP16 counter | ELG1 repair inh | SW480 rerep | MCF10A rereplic
Cc1cccc2sc(NNC(=O)C3=COCCO3)nc12 | 2.2µM* | 13µM* | 8% | 0% | 6%[9.22 µM]
S=C(Nc1ccc2nc(-c3ccccn3)c(-c3ccccn3)nc2c1)N1CCCCC1 | 2% | -7% | -5% | ? | 7%
CC1CCCCN1C(=O)NC12CC3CC(CC(C3)C1)C2 (centres undefined) | -4% | 2% | ? | -5% | 2%
Nc1nonc1C(=O)NCCNCc1cc(Br)ccc1OCc1ccccc1F | ? | 4µM* | ? | 5% | 25%
Cc1cc(C)c(S(=O)(=O)N(CC(=O)O)CC(=O)O)c(C)c1 | -9% | -1% | ? | -22% | 0%
COC(=O)NNS(=O)(=O)c1ccc(C)cc1 | 4% | -11% | 13% | 26µM* | 0%
CCOC(=O)C1=C(C)N=c2s/c(=C/c3ccc(OCC(=O)O)cc3)c(=O)n2C1c1ccc(F)cc1 (centres undefined) | 20% | 12% | -3% | -6% | ?
CN1CCN(/N=C/c2ccc(N(c3ccccc3)c3ccccc3)cc2)CC1 | 28% | 1% | ? | 14% | 16µM*
O=C(O[C@@H]1OC2COC(=O)c3cc(O)c(O)c(O)c3-c3c(cc(O)c(O)c3O)C(=O)O[C@@H]([C@H]1O)[C@@H]2O)c1cc(O)c(O)c(O)c1 | -39% | -16% | -14% | -31% | -6%
CCNCc1ccccc1OCc1ccccc1 | -13% | -3% | -11% | -6% | 9%
Cc1nc(NC(=O)c2ccccc2)sc1C | ? | -16% | ? | -17% | -1%
Cc1ccc(S(=O)(=O)N2CCOCC2)cc1NC(=O)COC(=O)Cc1cccs1 | nt | nt | 16% | 1% | -3%
CC1=Nc2ccccc2/C1=C/c1sc(=N)n(-c2nccs2)c1O | 0.63µM* | 0.79µM* | ? | 11%[9.22 µM] | ?
CCc1ccc(C(C(=O)NC2CCCC2)N(Cc2cccnc2)C(=O)c2csnn2)cc1 (centres undefined) | 12% | -5% | -2% | -5% | -6%
C=C(C)c1cccc(C(C)(C)NC(=O)NC2CC(C)(C)NC(C)(C)C2)c1 | 16% | -4% | 2% | 0% | 11%
O=C(c1cccs1)N(Cc1cccc(F)c1)C1CCS(=O)(=O)C1 (centres undefined) | 13% | 12% | 7% | -39% | 7%
Cc1ccc(S(=O)(=O)Nc2ncnc3sccc23)cc1C | nt | nt | 14% | -11% | -1%
COc1ccccc1CNC(=O)c1cc2c(C)nn(Cc3ccc(F)cc3)c2s1 | ? | 1% | ? | -5% | 3%
Cc1ccc(NC(=S)Nc2ccc(OC(F)F)c(Cl)c2)cc1Cl | 13µM* | ? | -5% | 1% | ?
Cc1cc(=S)[nH]c2c(C)cccc12 | 11µM* | ? | 17% | -45% | 2%
Cc1ccccc1NC(=S)NCc1ccccc1 | 4µM* | 11µM* | 28% | 1% | -4%
CCN(CC(=O)Nc1ccccc1OC)C(=O)CSCC(=O)Nc1cccc(C)c1 | nt | nt | nt | ? | 15%
Cc1ccc(C(=O)N2C(CC(=O)Nc3ccc(Cl)cc3)C(=O)NC3CCCCC32)cc1 (centres undefined) | -16% | -8% | -11% | 23µM* | 29%
Cc1ccc(N=Cc2cccc(O)c2O)c(C)c1 | 10µM* | ? | 2% | nt | nt
COc1ccc(/C=C2\SC(=S)N(CC(=O)N(C)C3CCS(=O)(=O)C3)C2=O)cc1 (centres undefined) | 29% | 9% | 9% | ? | 21µM*
CC(=O)c1c(NC(=O)c2ccccc2)[nH]c(-c2ccccc2)nc1=S | 3.2µM* | 8.9µM* | ? | -6% | 2%
O=C(Cc1ccc(Cl)cc1)Nc1cc(Cl)ccn1 | nt | nt | nt | 1% | 15%
CCCN(S(=O)(=O)c1ccccc1F)S(=O)(=O)c1ccccc1Br | -14% | 5% | -8% | ? | 21µM*
COc1cccc(N(C(=O)c2snc(C(N)=O)c2N)C(C(=O)NCC2CCCO2)c2cccs2)c1 (centres undefined) | ? | 24% | -2% | -3% | -9%
